M1 ag parental = M1 agonist counterscreen hit in parental CHO-K1 cells | activation, % at 3 µM | Fluo-8 calcium fluorescence; scaled to maximal ATP response, vehicle zero | AID 602248 | 0.48% of 360,000 active; in the data active = activation above about 15%;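 also: untransfected CHO-K1 host cells lacking M1 receptor as counterscreen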
M1 ag = activates human CHRM1 receptor | activation, % at 3 µM | CHO-K1 hM1, Fluo-8 calcium fluorescence, agonist mode; 0% DMSO, 100% acetylcholine EC100 | P11229 | 0.33% of 360,000 active;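 active = activation above the run's mean compound activation plus 3 SD, cut at about 16% in these data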;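 also: peak over basal fluorescence ratio within a 140 s kinetic read after compound addition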
Target sequence (P11229 whole entry, looked up): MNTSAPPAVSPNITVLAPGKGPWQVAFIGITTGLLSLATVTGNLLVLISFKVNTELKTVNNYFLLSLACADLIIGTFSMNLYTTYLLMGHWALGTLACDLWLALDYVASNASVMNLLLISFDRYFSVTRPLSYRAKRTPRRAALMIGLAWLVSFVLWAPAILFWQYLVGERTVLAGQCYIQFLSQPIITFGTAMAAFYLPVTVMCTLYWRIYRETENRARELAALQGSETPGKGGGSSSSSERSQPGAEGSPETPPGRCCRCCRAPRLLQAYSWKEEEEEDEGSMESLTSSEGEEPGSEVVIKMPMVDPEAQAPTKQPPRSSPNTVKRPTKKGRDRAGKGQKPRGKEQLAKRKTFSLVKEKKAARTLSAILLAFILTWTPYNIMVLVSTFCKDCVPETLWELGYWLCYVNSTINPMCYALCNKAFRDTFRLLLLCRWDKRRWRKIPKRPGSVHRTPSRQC
CHRM1 antagonist = antagonists of human M1 muscarinic receptor. CHO-K1 hM1, Fluo-8 calcium fluorescence, ACh EC80 antagonist. inhibition, % at 3 µM. 1.3% of 360,000 active. AID 588852;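 active = percent inhibition above its own plate's cutoff, namely the mean of that plate's compound wells plus 3 SD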;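 also: peak over basal fluorescence ratio during 140 s after agonist addition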
CHRM1 PAM = potentiates human M1 receptor response to acetylcholine. P11229. CHO-K1 hM1, Fluo-8 calcium fluorescence, ACh EC20; 0% = ACh EC20, 100% = maximal ACh. activation, % at 3 µM. 0.088% of 360,000 active. AID 588819; in the data active = activation above about 19%, passing the limit was not always enough
CHO-K1 Ca antag = M1 antagonist counterscreen hit in parental CHO-K1 cells; ATP-induced calcium, Fluo-8 fluorescence; inhibition, % at 3 µM; 0.6% of 360,000 active; AID 602250;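 active = inhibition above a per-plate cutoff, the plate's mean sample inhibition plus 3 SD, cut at about 24% in these data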
M1 PAM parental = counter-screen for M1 PAMs: effect in parental CHO-K1 cells. activation, % at 3 µM. ATP EC20, Fluo-8 calcium fluorescence; 0% at ATP EC20, 100% at ATP max. 0.02% of 360,000 active. AID 602247;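 active = activation above the run cutoff, the mean activation of all test compounds plus 3 SD, cut at about 40% in these data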;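 also: peak over basal fluorescence ratio in a 140 s read after ATP addition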
Large screens that a line does not name were inactive. A selection: hits, their analogues and other compounds. The true share with any hit is near 2.4%.

CCN(CC)C(=O)C1CCCN(Cc2ccc3c(c2)OCO3)C1 (stereo not drawn)	none
COCCNC(=O)C1(C)CCCN(C(=O)c2ccc(C(=O)OC)cc2)C1 (stereo not drawn)	none
CC(/C=N/n1c(COc2ccccc2)n[nH]c1=S)=C\c1ccco1	none
O=C(Nc1ccccc1Cl)c1cc(C2CCCCN2C(=O)C2CCCCC2)on1 (stereo not drawn)	none
Cc1ccc(NS(=O)(=O)c2ccc(-n3cccn3)cc2)cc1C	CHRM1 antagonist 27.7
CC(C)C(=O)Nc1ccc2c(c1)nc(CCN1CCCCC1)n2C	none
COc1cc(OC)c(OC)cc1CN1CCCC(C(=O)c2ccc3c(c2)OCO3)C1 (stereo not drawn)	none
CCN(CC)CCCNc1nc(N)c([N+](=O)[O-])c(N2CCCCCC2)n1	CHRM1 antagonist 65
Cc1cc([N+](=O)[O-])cc2c1NC(=O)C2(O)N1CCCCCC1 (stereo not drawn)	M1 ag parental 15.2
CC(=O)c1cnc(Nc2cccc(Cl)c2Cl)s1	M1 ag parental 17
CN(C)S(=O)(=O)c1cccc(NC(=O)c2ccc(COc3ccccc3)cc2)c1	M1 ag parental 18, CHRM1 antagonist 39, CHO-K1 Ca antag 30
N#Cc1c(F)cccc1N1CCN(Cc2ccc3c(c2)OCO3)CC1	CHRM1 antagonist 66
COc1ccc(C2/C=C\CN(C(=O)C3CCCCC3)CC(=O)N2Cc2ccc(F)cc2)cc1 (stereo not drawn)	none
COc1cc(OC)c(Nc2cc(C)nc3nc(C)nn23)cc1Cl	CHRM1 antagonist 103
CC(=O)Nc1c(Nc2ccccc2)c2ccccc2oc1=O	M1 ag parental 15.3
COc1cc(-c2coc3c(C(=O)NCc4ccc(OC)c(OC)c4)cccc23)ccc1O	M1 ag parental 15.3, CHRM1 antagonist 29.7
Cc1c(-n2cc(C(=O)c3cc(F)ccc3O)cc(C#N)c2=O)c(=O)n(-c2ccccc2)n1C	none
Cc1onc(-c2c(Cl)cccc2Cl)c1C(=O)N(C)Cc1ccccc1	none
O=C(Nc1csc([N+](=O)[O-])c1)Nc1ccccc1Cl	M1 ag parental 15.8, CHRM1 antagonist 40.8, CHO-K1 Ca antag 26.6
CCN(C[C@H]1N[C@@](Cc2ccccc2)(C(=O)OC)[C@H]2C(=O)N(C)C(=O)[C@@H]12)C(=O)C1CCCCC1	CHO-K1 Ca antag 26.4
CS(=O)(=O)Nc1ccc(C(=O)NCc2ccccn2)cc1	none
Cc1nc(Cl)sc1C(=O)Nc1ccc(F)cc1	none
CCOC(=O)C1=C(COC(=O)c2ccc([N+](=O)[O-])o2)NC(=O)NC1C (stereo not drawn)	none
CCOC(=O)C1=C(C)S/C(=C\N(C)C)C1=O	none
COCCN1C(=O)CCC1(C)C(=O)Nc1c(C)cccc1C (stereo not drawn)	CHO-K1 Ca antag 26
COc1cc(/C=C/C(=O)NC(=O)c2ccccc2O)ccc1O	none
CC(C(=O)Nc1ccccc1Br)N1c2cccc3cccc(c23)S1(=O)=O (stereo not drawn)	none
CC(C)(C)C(=O)N/C(N)=N/c1nc2ccccc2o1	none
Cc1ccc(C(O)c2ncc(-c3ccccc3Cl)[nH]2)cc1 (stereo not drawn)	none
COc1ccc(C2c3[nH]c4ccccc4c3CCN2C(=O)c2ccccc2C(C)=O)c(F)c1 (stereo not drawn)	none
CC1CCN(C(=O)CCNS(=O)(=O)c2ccc(Cl)cc2)CC1	none
O=C(NCCNC(=O)Oc1cccc2ccccc12)Oc1cccc2ccccc12	none
C(=C\c1ccccc1)/CN1CCN(C(c2cc3ccccc3o2)c2nnnn2-c2ccc3c(c2)OCCO3)CC1 (stereo not drawn)	CHRM1 antagonist 76
O=C(NCC1CCN(Cc2cccc(Cl)c2)CC1)C1CCCN(c2ncnc3c2nc2n3CCCCC2)C1 (stereo not drawn)	CHRM1 antagonist 75
CC1CCN(C(=O)CNC(=O)c2ccc(Cl)cc2Cl)CC1	CHRM1 PAM 21.8, CHO-K1 Ca antag 31.4
CCN1CCN(c2ccc(NC(=O)c3ccc(C#N)cc3F)cc2Cl)CC1	CHRM1 antagonist 54
N#Cc1ccc(OCC(O)CN2CCC(C(O)(c3ccccc3)c3ccccc3)CC2)cc1 (stereo not drawn)	CHRM1 antagonist 32
CC(=O)c1cccc(N/C=C\c2nnnn2-c2ccc(F)cc2)c1	M1 ag parental 15
CSc1ccc(C(=O)N2CCc3ccc(NC(=O)c4ccccn4)cc3C2)cc1	none
Cc1ccc([C@@H]2CC(=O)[C@@H]3CN(S(=O)(=O)c4ccc(C)cc4)[C@H](c4ccccc4F)C[C@@H]3N2S(=O)(=O)c2ccc(C)cc2)cc1	none
O=C(Nc1cc(=O)c2ccccc2o1)N1CCOCC1	CHRM1 antagonist 31.1
O=C(CC1CCCC1)N1CCN(S(=O)(=O)c2cccc(Br)c2)CC1	none
O=C(/C=C1\NC2(CCCC2)Cc2ccccc21)C(=O)N/N=C/c1ccc(O)c(O)c1	M1 ag 17
COc1cccc(-c2oc3c(c2-c2ccc(Br)nc2)C(O)CCC3)c1 (stereo not drawn)	none (no result: M1 ag, CHRM1 antagonist, CHRM1 PAM)
CCOC(=O)[C@]12CCC=C1N(Cc1ccc(Cl)cc1Cl)C(=O)[C@H](CC(=O)NCCCOC)C2	none (no result: M1 ag, CHRM1 antagonist, CHRM1 PAM)
CN(C)S(=O)(=O)c1cccc(NC(=O)COc2ccccc2C(=O)Nc2ccccc2)c1	CHRM1 antagonist 41
CCOc1ccc(S(=O)(=O)Nc2nc3ccc(OC)cc3s2)cc1	none
COc1ccc(-c2cc(C(=O)Nc3cccc(S(=O)(=O)NCc4ccco4)c3)c3ccccc3n2)cc1OC	CHRM1 antagonist 41
CC1=[N+](C)N(c2ccccc2)C(=O)C1N=Cc1c(Cl)cccc1Cl (stereo not drawn)	M1 ag parental 16.3
CCOc1cccc(CN2CCCC(C(=O)Nc3cccc(-n4cccn4)c3)C2)c1 (stereo not drawn)	none
COc1cccc(C(NC(C)=O)c2nc(-c3ccc4c(c3)OCO4)cs2)c1 (stereo not drawn)	none
Cc1cc(C(O)c2ncc(-c3ccc(Oc4ccccc4)cc3)[nH]2)ccc1F (stereo not drawn)	none
CC1(C)C(=O)Nc2ccccc2N1C(=O)COC(=O)CSc1ccc(Cl)cc1	none
N#CCCN(Cc1ccccc1)C(C(=O)NC1CCCCC1)c1ccnc2ccccc12 (stereo not drawn)	none
O=C(COc1ccc2ccccc2c1Br)Nc1ncn[nH]1	M1 ag parental 19.2
CCOC(=O)C1=C(O)CSC1=Nc1ccc(Cl)cc1	CHO-K1 Ca antag 27
CN(C)c1ccc(-c2csc(C(O)c3ccc(F)cc3)n2)cc1 (stereo not drawn)	M1 ag parental 23.0, M1 ag 18.0
CC1(c2ccc(Cl)cc2)NC(=O)N(CC(=O)Nc2ccc3c(c2)OCO3)C1=O (stereo not drawn)	M1 ag 20
Cc1c(NC(=O)c2ccccc2NS(=O)(=O)c2ccc(F)cc2)c(=O)n(-c2ccccc2)n1C	none
O=C1NC(=O)C2(Br)Nc3ccc(Br)cc3C(=O)C2N1 (stereo not drawn)	none
